Assay results taken from publication PMC7862700, “An all-to-all approach to the identification of sequence-specific readers for epigenetic DNA modifications on cytosine”.

Key:
Assay in all cases: DAPPL (digital affinity profiling via proximity ligation, sequencing); 10 mM Tris-HCl pH 7.5, 50 mM NaCl, 1 mM DTT, 4% glycerol, room temperature, 30 min; GST-TFs on glutathione beads, 16-mer random dsDNA library, 0.1% formaldehyde crosslink after washing; high values mean tight binding
[1] = biological target: T1, FLI1 (Homo sapiens, UniProt Q01543 1-452); conditions: protein: recombinant; tags: N-terminal GST; dsDNA, one strand shown
T1 sequence: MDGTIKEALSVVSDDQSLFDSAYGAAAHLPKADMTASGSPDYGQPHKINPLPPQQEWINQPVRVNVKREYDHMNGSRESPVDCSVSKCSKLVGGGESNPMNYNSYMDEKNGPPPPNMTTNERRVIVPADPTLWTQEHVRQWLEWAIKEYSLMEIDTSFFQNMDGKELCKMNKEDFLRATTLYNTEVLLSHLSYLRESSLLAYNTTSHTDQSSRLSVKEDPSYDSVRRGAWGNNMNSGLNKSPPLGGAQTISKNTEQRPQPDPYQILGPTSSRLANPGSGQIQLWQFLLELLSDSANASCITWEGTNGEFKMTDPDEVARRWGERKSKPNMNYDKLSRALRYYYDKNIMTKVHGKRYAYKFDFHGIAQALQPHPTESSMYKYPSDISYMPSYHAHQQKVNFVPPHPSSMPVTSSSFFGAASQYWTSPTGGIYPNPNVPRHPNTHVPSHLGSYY
Outline: (§1)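 The binding signal reported is, for every hexamer, its read frequency for a factor over its read frequency for the tag-only sample. Reads came from pools of yeast-expressed, GST-fused human transcription factors on glutathione beads, barcoded with DNA and mixed with that sample, which were incubated with 200 nmole of a random double-stranded 16-mer DNA library in Tris/NaCl/DTT/glycerol buffer at room temperature for 30 min. After washing, the pools were crosslinked with 0.1% formaldehyde, proximity-ligated with BsaI/T4 ligase for 1 h at 37 °C, PCR-amplified and sequenced on an Illumina NextSeq500.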

[2] = biological target: T2, GABPA (Homo sapiens, UniProt Q06546 1-454); conditions: protein: recombinant; tags: N-terminal GST; dsDNA, one strand shown
T2 sequence: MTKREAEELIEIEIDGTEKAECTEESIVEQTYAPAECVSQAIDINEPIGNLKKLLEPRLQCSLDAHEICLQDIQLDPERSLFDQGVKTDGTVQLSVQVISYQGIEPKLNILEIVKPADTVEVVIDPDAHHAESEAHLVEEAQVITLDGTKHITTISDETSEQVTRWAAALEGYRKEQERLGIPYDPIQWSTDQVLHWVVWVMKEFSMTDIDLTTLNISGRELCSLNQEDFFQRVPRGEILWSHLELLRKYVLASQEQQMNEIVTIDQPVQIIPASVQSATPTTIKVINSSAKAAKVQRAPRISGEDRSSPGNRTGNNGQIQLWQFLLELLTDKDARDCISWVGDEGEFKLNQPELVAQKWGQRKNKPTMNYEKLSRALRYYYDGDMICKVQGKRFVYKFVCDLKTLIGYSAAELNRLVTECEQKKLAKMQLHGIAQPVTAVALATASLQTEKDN
Outline: as §1

[3] = biological target: T3, ERG (Homo sapiens, UniProt P11308 1-479); conditions: protein: recombinant; tags: N-terminal GST; dsDNA, one strand shown
T3 sequence: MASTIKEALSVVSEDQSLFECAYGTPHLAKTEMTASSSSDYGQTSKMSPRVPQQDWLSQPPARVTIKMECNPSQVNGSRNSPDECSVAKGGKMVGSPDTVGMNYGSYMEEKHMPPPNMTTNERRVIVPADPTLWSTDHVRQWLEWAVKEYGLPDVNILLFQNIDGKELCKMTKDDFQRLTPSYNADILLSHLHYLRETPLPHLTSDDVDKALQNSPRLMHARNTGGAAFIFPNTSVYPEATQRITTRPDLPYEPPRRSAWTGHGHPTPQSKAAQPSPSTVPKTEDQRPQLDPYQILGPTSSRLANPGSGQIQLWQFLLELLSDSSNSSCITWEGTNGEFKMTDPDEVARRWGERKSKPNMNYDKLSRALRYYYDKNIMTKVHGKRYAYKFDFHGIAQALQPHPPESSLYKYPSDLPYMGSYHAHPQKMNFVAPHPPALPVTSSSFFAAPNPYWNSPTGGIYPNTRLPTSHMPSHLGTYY
Outline: as §1

[4] = biological target: ELF1 (Homo sapiens, UniProt P32519 1-619); conditions: protein: recombinant; tags: N-terminal GST; dsDNA, one strand shown
Outline: as §1

[5] = biological target: T4, EHF (Homo sapiens, UniProt Q9NZC4 1-300); conditions: protein: recombinant; tags: N-terminal GST; dsDNA, one strand shown
T4 sequence: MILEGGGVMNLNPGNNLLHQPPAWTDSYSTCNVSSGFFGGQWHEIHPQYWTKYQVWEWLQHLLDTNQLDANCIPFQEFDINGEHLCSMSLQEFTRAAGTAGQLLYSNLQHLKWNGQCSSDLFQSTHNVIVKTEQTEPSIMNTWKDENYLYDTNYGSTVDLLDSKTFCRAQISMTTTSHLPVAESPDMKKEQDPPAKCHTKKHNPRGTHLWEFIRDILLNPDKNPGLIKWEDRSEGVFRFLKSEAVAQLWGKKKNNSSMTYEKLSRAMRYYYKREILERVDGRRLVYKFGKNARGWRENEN
Outline: as §1

[6] = biological target: SPI1 (Homo sapiens, UniProt P17947 1-270); conditions: protein: recombinant; tags: N-terminal GST; dsDNA, one strand shown
Outline: as §1

[7] = biological target: SPIB (Homo sapiens, UniProt Q01892 1-262); conditions: protein: recombinant; tags: N-terminal GST; dsDNA, one strand shown
Outline: as §1

[8] = biological target: T5, ELK3 (Homo sapiens, UniProt P41970 1-407); conditions: protein: recombinant; tags: N-terminal GST; dsDNA, one strand shown
T5 sequence: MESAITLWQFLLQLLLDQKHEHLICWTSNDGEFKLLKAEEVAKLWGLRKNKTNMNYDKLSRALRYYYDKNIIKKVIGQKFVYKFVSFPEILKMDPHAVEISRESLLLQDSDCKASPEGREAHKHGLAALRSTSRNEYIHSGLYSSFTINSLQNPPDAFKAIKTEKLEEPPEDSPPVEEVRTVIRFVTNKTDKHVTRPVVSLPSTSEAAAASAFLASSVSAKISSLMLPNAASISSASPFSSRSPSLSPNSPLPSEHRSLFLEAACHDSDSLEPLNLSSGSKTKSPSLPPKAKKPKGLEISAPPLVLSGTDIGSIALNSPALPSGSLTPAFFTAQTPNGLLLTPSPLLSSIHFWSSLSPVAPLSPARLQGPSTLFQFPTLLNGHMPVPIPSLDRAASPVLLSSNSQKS
Outline: as §1

[9] = biological target: T6, FEV (Homo sapiens, UniProt Q99581 1-238); conditions: protein: recombinant; tags: N-terminal GST; dsDNA, one strand shown
T6 sequence: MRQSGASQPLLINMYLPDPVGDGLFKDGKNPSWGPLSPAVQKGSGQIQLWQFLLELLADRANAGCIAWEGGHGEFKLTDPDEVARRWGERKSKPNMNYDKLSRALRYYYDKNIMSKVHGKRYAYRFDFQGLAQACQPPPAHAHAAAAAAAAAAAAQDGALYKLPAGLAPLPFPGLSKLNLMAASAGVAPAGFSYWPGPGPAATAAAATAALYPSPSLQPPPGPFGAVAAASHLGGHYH
Outline: as §1

[10] = biological target: ETV5 (Homo sapiens, UniProt P41161 1-510); conditions: protein: recombinant; tags: N-terminal GST; dsDNA, one strand shown
Outline: as §1

[11] = biological target: HSF1 (Homo sapiens, UniProt Q00613 1-529); conditions: protein: recombinant; tags: N-terminal GST; chain copies: 3; dsDNA, one strand shown
Outline: as §1

[12] = biological target: ELF4 (Homo sapiens, UniProt Q99607 1-663); conditions: protein: recombinant; tags: N-terminal GST; dsDNA, one strand shown
Outline: as §1

[13] = biological target: T7, ELK4 (Homo sapiens, UniProt P28324-2 1-405); conditions: protein: recombinant; tags: N-terminal GST; dsDNA, one strand shown
T7 sequence: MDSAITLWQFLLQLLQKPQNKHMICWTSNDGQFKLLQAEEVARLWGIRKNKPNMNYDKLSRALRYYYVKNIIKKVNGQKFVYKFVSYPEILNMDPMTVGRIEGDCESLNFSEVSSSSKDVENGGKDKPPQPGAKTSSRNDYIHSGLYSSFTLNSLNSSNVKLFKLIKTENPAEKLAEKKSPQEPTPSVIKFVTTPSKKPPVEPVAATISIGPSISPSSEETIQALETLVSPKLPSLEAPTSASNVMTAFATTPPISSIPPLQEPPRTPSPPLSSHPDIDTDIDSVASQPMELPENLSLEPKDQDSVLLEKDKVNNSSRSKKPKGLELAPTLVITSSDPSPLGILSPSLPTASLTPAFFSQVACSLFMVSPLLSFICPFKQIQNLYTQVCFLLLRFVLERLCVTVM
Outline: as §1

[14] = biological target: T8, ETV2 (Homo sapiens, UniProt O00321 1-342); conditions: protein: recombinant; tags: N-terminal GST; dsDNA, one strand shown
T8 sequence: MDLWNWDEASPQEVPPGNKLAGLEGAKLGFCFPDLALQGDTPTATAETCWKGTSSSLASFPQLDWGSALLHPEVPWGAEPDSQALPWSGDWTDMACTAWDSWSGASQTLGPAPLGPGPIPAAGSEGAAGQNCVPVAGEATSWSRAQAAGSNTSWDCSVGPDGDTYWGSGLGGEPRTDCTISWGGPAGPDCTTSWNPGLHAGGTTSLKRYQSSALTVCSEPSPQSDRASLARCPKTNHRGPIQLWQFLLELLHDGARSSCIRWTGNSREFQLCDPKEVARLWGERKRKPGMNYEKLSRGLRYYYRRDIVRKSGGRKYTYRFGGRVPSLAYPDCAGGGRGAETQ
Outline: as §1

[15] = biological target: CRX (Homo sapiens, UniProt O43186 1-299); conditions: protein: recombinant; tags: N-terminal GST; dsDNA, one strand shown
Outline: as §1

[16] = biological target: T9, ELK1 (Homo sapiens, UniProt P19419 1-428); conditions: protein: recombinant; tags: N-terminal GST; dsDNA, one strand shown
T9 sequence: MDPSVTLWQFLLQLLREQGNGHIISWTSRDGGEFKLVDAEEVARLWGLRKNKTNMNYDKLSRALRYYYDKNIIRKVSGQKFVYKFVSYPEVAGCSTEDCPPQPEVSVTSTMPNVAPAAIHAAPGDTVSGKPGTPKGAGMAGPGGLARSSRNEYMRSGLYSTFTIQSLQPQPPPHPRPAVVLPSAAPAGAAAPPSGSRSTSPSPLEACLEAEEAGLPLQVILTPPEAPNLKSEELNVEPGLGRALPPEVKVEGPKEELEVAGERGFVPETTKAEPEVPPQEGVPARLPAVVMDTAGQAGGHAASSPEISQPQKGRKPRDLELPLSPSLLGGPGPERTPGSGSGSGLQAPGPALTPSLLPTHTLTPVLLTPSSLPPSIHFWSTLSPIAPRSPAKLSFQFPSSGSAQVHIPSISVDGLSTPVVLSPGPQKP
Outline: as §1

[17] = biological target: T10, ELF3 (Homo sapiens, UniProt P78545 1-371); conditions: protein: recombinant; tags: N-terminal GST; dsDNA, one strand shown
T10 sequence: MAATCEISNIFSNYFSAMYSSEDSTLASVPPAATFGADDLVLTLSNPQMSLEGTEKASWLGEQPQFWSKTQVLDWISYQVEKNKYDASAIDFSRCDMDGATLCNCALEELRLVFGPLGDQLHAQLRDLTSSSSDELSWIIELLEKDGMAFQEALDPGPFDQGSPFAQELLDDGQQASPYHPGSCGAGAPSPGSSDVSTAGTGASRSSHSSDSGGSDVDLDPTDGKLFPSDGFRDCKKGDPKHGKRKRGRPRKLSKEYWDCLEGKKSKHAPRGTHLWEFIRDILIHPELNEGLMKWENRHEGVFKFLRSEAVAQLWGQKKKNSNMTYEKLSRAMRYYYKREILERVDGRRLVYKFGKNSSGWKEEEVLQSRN
Outline: as §1

[18] = biological target: ETV1 (Homo sapiens, UniProt P50549 1-477); conditions: protein: recombinant; tags: N-terminal GST; dsDNA, one strand shown
Outline: as §1

Chain of ELF1 (P32519 whole entry): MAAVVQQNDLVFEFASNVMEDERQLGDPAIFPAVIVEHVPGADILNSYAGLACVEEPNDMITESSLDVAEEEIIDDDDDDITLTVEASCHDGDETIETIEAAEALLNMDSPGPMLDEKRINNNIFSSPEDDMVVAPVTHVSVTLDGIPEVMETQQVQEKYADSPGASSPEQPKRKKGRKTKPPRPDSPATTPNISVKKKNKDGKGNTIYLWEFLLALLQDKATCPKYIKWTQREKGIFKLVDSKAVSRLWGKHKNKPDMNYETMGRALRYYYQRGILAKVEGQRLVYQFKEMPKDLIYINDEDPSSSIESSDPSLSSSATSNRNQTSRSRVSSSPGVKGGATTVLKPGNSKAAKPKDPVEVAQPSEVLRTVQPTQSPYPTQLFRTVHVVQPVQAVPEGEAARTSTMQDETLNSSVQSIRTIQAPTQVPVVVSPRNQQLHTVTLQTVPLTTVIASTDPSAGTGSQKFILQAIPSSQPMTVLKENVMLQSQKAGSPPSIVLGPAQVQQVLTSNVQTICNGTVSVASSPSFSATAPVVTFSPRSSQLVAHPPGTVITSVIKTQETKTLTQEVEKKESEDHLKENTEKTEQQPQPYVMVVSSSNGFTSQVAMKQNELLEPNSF
Chain of CRX (O43186 whole entry): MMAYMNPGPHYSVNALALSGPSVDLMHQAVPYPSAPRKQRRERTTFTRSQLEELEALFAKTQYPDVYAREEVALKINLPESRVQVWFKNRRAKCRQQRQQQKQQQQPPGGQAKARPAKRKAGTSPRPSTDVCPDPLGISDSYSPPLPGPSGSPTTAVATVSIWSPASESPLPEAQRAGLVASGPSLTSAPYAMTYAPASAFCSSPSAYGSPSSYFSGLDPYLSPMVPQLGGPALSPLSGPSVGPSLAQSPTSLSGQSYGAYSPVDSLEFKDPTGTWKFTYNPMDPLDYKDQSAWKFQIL
Chain of ETV5 (P41161 whole entry): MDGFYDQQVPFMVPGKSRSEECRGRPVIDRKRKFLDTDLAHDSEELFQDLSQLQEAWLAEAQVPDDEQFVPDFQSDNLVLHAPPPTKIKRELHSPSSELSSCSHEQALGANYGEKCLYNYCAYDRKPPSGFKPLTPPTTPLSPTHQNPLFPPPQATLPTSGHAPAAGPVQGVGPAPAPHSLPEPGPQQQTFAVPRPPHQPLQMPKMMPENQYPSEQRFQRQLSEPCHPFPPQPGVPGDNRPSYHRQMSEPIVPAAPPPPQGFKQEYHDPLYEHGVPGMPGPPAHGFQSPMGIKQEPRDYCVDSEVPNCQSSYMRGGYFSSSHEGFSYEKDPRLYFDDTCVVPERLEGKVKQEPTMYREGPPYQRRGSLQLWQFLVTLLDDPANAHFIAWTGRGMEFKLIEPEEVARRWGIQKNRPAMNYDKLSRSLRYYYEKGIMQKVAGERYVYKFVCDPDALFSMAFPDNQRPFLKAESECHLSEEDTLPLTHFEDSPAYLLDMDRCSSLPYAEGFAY
Chain of SPIB (Q01892 whole entry): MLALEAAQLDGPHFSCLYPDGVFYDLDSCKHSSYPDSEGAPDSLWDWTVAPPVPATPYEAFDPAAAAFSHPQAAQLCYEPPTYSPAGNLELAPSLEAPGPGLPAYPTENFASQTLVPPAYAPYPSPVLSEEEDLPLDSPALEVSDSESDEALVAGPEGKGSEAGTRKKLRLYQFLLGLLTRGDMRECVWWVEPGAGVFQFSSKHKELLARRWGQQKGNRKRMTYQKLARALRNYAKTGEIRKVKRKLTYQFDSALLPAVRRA
Chain of HSF1 (Q00613 whole entry): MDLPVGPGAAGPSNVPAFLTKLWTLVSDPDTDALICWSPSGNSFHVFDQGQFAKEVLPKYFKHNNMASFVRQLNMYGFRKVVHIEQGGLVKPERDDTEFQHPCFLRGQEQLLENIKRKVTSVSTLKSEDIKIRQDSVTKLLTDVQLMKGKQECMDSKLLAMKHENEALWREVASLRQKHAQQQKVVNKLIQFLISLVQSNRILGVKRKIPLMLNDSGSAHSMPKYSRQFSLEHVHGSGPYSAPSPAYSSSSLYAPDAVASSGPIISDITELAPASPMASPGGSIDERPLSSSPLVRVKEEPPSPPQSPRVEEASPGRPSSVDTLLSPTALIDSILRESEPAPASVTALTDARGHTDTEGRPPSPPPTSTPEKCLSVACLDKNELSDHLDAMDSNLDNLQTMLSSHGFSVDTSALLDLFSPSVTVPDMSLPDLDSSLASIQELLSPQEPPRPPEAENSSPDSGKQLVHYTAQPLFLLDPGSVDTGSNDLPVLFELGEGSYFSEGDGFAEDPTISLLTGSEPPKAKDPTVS
Chain of ELF4 (Q99607 whole entry): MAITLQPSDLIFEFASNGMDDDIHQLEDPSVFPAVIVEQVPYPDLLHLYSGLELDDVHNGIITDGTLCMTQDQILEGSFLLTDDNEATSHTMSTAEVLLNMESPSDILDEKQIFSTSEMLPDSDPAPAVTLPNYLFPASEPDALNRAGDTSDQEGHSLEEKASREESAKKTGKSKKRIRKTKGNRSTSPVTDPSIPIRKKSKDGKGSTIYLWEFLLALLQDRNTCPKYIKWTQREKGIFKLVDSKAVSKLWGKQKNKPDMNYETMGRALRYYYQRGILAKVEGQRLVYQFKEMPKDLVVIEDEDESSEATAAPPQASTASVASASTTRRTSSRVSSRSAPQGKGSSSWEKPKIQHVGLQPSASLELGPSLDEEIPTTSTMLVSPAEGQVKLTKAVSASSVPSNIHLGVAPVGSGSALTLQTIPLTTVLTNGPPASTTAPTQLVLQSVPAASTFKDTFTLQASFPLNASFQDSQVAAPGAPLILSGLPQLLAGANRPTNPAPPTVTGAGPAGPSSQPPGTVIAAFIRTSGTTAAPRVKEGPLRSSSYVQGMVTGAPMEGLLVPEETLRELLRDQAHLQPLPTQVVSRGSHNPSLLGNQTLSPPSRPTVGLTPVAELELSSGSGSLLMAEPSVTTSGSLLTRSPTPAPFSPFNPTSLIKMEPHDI
Chain of ETV1 (P50549 whole entry): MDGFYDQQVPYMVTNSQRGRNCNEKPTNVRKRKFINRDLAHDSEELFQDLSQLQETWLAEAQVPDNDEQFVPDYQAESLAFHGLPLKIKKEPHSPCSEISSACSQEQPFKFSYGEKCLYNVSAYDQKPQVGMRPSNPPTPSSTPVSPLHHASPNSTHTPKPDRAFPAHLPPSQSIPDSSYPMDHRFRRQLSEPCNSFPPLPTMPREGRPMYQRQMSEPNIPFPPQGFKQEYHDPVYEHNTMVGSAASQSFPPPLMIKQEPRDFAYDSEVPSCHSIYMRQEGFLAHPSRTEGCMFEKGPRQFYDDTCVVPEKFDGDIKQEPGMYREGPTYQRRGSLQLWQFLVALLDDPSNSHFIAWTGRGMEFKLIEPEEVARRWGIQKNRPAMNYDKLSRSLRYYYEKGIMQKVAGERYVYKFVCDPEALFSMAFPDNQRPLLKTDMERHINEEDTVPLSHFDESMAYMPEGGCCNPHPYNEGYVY

Sequence	binding signal [1]	binding signal [2]	binding signal [3]	binding signal [4]	binding signal [5]	binding signal [6]	binding signal [7]	binding signal [8]	binding signal [9]	binding signal [10]	binding signal [11]	binding signal [12]	binding signal [13]	binding signal [14]	binding signal [15]	binding signal [16]	binding signal [17]	binding signal [18]
GTTATC	1.12 fold enrichment (6-mer frequency, TF over GST control)	1.07 fold enrichment (6-mer frequency, TF over GST control)	1.1 fold enrichment (6-mer frequency, TF over GST control)	1.09 fold enrichment (6-mer frequency, TF over GST control)	1.12 fold enrichment (6-mer frequency, TF over GST control)	1.03 fold enrichment (6-mer frequency, TF over GST control)	1.02 fold enrichment (6-mer frequency, TF over GST control)	1.22 fold enrichment (6-mer frequency, TF over GST control)	1.05 fold enrichment (6-mer frequency, TF over GST control)	1.12 fold enrichment (6-mer frequency, TF over GST control)	1.03 fold enrichment (6-mer frequency, TF over GST control)	1.04 fold enrichment (6-mer frequency, TF over GST control)	1.22 fold enrichment (6-mer frequency, TF over GST control)	1.21 fold enrichment (6-mer frequency, TF over GST control)	1.24 fold enrichment (6-mer frequency, TF over GST control)	–	–	–
TAGTGC	1.05 fold enrichment (6-mer frequency, TF over GST control)	1.12 fold enrichment (6-mer frequency, TF over GST control)	–	1.1 fold enrichment (6-mer frequency, TF over GST control)	–	1.05 fold enrichment (6-mer frequency, TF over GST control)	1.03 fold enrichment (6-mer frequency, TF over GST control)	1.07 fold enrichment (6-mer frequency, TF over GST control)	1.02 fold enrichment (6-mer frequency, TF over GST control)	1.08 fold enrichment (6-mer frequency, TF over GST control)	1.02 fold enrichment (6-mer frequency, TF over GST control)	–	1.04 fold enrichment (6-mer frequency, TF over GST control)	1.02 fold enrichment (6-mer frequency, TF over GST control)	1.16 fold enrichment (6-mer frequency, TF over GST control)	1.02 fold enrichment (6-mer frequency, TF over GST control)	1.03 fold enrichment (6-mer frequency, TF over GST control)	1.09 fold enrichment (6-mer frequency, TF over GST control)
